In PubChem BioAssay (EPA / NIEHS):
Active and inactive are the calls of the source. Rule for the calls: active = hit-call score of the fitted dose curve at least 0.9, where 1 is the maximum; inactive = score below 0.9.

Key:
[1] = APR_HepG2_CellLoss_1hr: Apredica 1-hour HepG2 Assay for Cell Loss (AID 2282668); conditions: high-content imaging;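 note: curves fitted both ways against DMSO so gain or loss of cells counts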
Method in brief: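 HepG2 cells were treated for 1 h with compound at 0.39–200 uM, in duplicate, in 0.5% DMSO. After formaldehyde fixation, Hoechst 33342-stained nuclei were imaged on an ArrayScan to count cells. Data were fitted bidirectionally versus DMSO.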

[2] = APR_HepG2_MicrotubuleCSK_1hr: Apredica 1-hour HepG2 Assay for Microtubule CSK Stabilty (AID 2282669); conditions: HepG2 microtubule cytoskeleton imaging, actives raise or lower the signal
Method in brief: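 HepG2 cells exposed 1 h to 0.39–200 uM compound (0.5% DMSO, duplicates), then formaldehyde-fixed, permeabilized and immunostained for alpha-tubulin with Hoechst nuclei. Imaged by ArrayScan high-content analysis; bidirectional fit versus DMSO.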

[3] = APR_HepG2_p53Act_1hr: Apredica 1-hour HepG2 Assay for p53 Activation (AID 2282671); conditions: high-content imaging, actives raise or lower the signal
Method in brief: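 HepG2 cells treated 1 h with compound at 0.39–200 uM (10 concentrations, duplicate) in 0.5% DMSO. Formaldehyde-fixed, permeabilised cells immunostained for p53 with Hoechst 33342; high-content imaging, bidirectional fit versus DMSO.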

[4] = APR_HepG2_MitoticArrest_1hr: Apredica 1-hour HepG2 Assay for Mitotic Arrest (AID 2282672); conditions: high-content imaging, actives raise or lower the signal
Method in brief: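 HepG2 cells exposed 1 hr to compounds at 0.39–200 uM (0.5% v/v DMSO final), then fixed in 3.7% formaldehyde and immunostained for phospho-histone H3 with Hoechst 33342. Mitotic arrest scored by automated fluorescence imaging, fitted bidirectionally versus DMSO.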

[5] = APR_HepG2_P-H2AX_1hr: Apredica 1-hour HepG2 Assay for H2AX Phosphorylation (AID 2282673); conditions: high-content imaging, actives raise or lower the signal
Method in brief: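 HepG2 dosed 1 hr at 0.39-200 uM (0.5% DMSO final), duplicate. Fixed in 3.7% formaldehyde, Triton permeabilized, immunostained for phospho-histone H2A.x (1:200) with Hoechst 33342; ArrayScan 20x imaging, bidirectional fit vs DMSO.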

[6] = APR_HepG2_MitoMembPot_1hr: Apredica 1-hour HepG2 Assay for Mitochondrial Membrane Potential (AID 2282675); conditions: imaging, actives raise or lower the signal
Method in brief: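 HepG2 cells dosed 1 hour with 0.39–200 uM compound in duplicate, 0.5% DMSO final. MitoTracker Red CMXRos (250 nM, 30 min) loaded before formaldehyde fixation; fluorescence quantified by high-content imaging, bidirectional fitting versus DMSO.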

[7] = APR_HepG2_CellCycleArrest_24hr: Apredica 24-hour HepG2 Assay for Cell Cycle Arrest (AID 2282905); conditions: imaging, actives raise or lower the signal;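 note: cell cycle arrest scored as ratio of 2N to 4N nuclear DNA content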
Method in brief: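 HepG2 cells were exposed to compounds at 0.39–200 uM (ten concentrations, duplicate) in 0.5% v/v DMSO for 24 hr. After formaldehyde fixation and Triton permeabilization, Hoechst 33342-stained nuclei were imaged at 20x; DNA content was quantified, with bidirectional fitting against DMSO.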

[8] = APR_HepG2_StressKinase_1hr: Apredica 1-hour HepG2 Assay for Stress Kinase (AID 2282906); conditions: HepG2 stress kinase (phospho-c-Jun) imaging, actives raise or lower the signal
Method in brief: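 HepG2 cells dosed 0.39-200 uM (0.5% DMSO) for 1 h, then formaldehyde-fixed. Stress kinase read by phospho-c-Jun immunofluorescence using high-content imaging; bidirectional fit vs DMSO.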

[9] = APR_HepG2_NuclearSize_24hr: Apredica 24-hour HepG2 Assay for Nuclear Size (AID 2282907); conditions: high-content imaging, actives raise or lower the signal
Method in brief: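 HepG2 human liver cells were exposed for 24 hr to compounds at 0.39–200 uM (ten concentrations, duplicate) in 0.5% v/v DMSO. They were then formaldehyde-fixed, Triton-permeabilized and Hoechst 33342-stained, and nuclear diameter was imaged at 20x. Bidirectional fits were made against DMSO.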

[10] = APR_HepG2_CellLoss_24hr: Apredica 24-hour HepG2 Assay for Cell Loss (AID 2282908); conditions: high-content imaging;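 for AC50: fit in both directions so a hit may be cell loss or gain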
Method in brief: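 Compounds were tested at 0.39–200 uM in duplicate with 0.5% v/v DMSO final. Cells were then fixed in 3.7% formaldehyde, Hoechst 33342 nuclei were imaged at 20x by HCS, and cell number was fitted bidirectionally against DMSO.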

[11] = APR_HepG2_MicrotubuleCSK_24hr: Apredica 24-hour HepG2 Assay for Microtubule CSK Stabilty (AID 2282909); conditions: HepG2 microtubule cytoskeleton imaging, actives raise or lower the signal
Method in brief: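 HepG2 cells exposed 24 h to compounds at 0.39–200 uM (duplicate, 0.5% v/v DMSO final), then fixed, permeabilized and immunostained for alpha-tubulin with Hoechst 33342. Cytoskeleton imaged at 20x; bidirectional fit versus DMSO baseline.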

[12] = APR_HepG2_MitoticArrest_24hr: Apredica 24-hour HepG2 Assay for Mitotic Arrest (AID 2282910); conditions: high-content imaging, actives raise or lower the signal
Method in brief: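 HepG2 cells, 24 h exposure at 0.39-200 uM (10 concentrations, duplicate, 0.5% DMSO). Fixed, stained for phospho-histone H3 with Hoechst; imaged by high-content microscopy, bidirectional fit versus DMSO.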

[13] = APR_HepG2_MitoMembPot_24hr: Apredica 24-hour HepG2 Assay for Mitochondrial Membrane Potential (AID 2282911); conditions: imaging, actives raise or lower the signal
Method in brief: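 Mitochondrial membrane potential imaged via MitoTracker Red CMXRos (250 nM, 30 min pre-fixation) in fixed HepG2 cells with Hoechst nuclear identification. Ten concentrations 0.39–200 uM, 24 h treatment, 0.5% DMSO; CCCP as positive control.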

[14] = APR_HepG2_MitoMass_24hr: Apredica 24-hour HepG2 Assay for Mitochondrial Mass (AID 2282912); conditions: high-content imaging, actives raise or lower the signal
Method in brief: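 Human HepG2 liver cells were exposed for 24 hr to compounds at 0.39–200 uM (duplicates, 0.5% v/v DMSO final). They were stained live with 250 nM MitoTracker Red CMXRos for 30 min, fixed in 3.7% formaldehyde, and imaged by HCS fluorescence; signals were fitted bidirectionally against DMSO.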

[15] = APR_HepG2_p53Act_24hr: Apredica 24-hour HepG2 Assay for p53 Activation (AID 2282913); conditions: high-content imaging, actives raise or lower the signal;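 note: p53 protein immunofluorescence averaged per cell in HepG2 with Hoechst nuclei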
Method in brief: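 Fluorescence imaging of formaldehyde-fixed HepG2 cells labelled for p53 and with Hoechst, 24 h after dosing (0.39–200 uM, duplicate wells, 0.5% v/v DMSO). Signal fitted in both directions relative to DMSO.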

[16] = APR_HepG2_CellCycleArrest_72hr: Apredica 72-hour HepG2 Assay for Cell Cycle Arrest (AID 2282914); conditions: high-content imaging, actives raise or lower the signal
Method in brief: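 Read-out: nuclear DNA content from Hoechst 33342 high-content imaging (20x, six fields/well) after 3.7% formaldehyde fixation, fitted bidirectionally against DMSO. Treatment was 72 h in HepG2, ten concentrations 0.39–200 uM, duplicate, 0.5% DMSO.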

[17] = APR_HepG2_CellLoss_72hr: Apredica 72-hour HepG2 Assay for Cell Loss (AID 2282915); conditions: high-content imaging
Method in brief: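 HepG2 cells exposed 72 h to compound at 0.39–200 uM (10 concentrations, duplicate) in 0.5% DMSO. Fixed with 3.7% formaldehyde and Hoechst 33342-stained. Imaged at 20x; nuclear count gives cell number, fitted bidirectionally versus DMSO.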

[18] = APR_HepG2_CellCycleArrest_1hr: Apredica 1-hour HepG2 Assay for Cell Cycle Arrest (AID 2282666); conditions: high-content imaging, actives raise or lower the signal
Method in brief: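 HepG2 cells exposed for 1 h to 0.39–200 uM compound (0.5% DMSO). Fixed, Hoechst-stained nuclei imaged by ArrayScan; DNA content quantified by Cell Cycle analysis; bidirectional fit against DMSO.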

[19] = APR_HepG2_MitoMass_1hr: Apredica 1-hour HepG2 Assay for Mitochondrial Mass (AID 2282674); conditions: high-content imaging, actives raise or lower the signal
Method in brief: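 HepG2 cells dosed 1 hr with 0.39-200 uM compound (0.5% DMSO), duplicate wells. Mitochondria stained with 250 nM MitoTracker Red CMXRos for 30 min before formaldehyde fixation, imaged at 20x by ArrayScan; bidirectional fit versus DMSO.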

[20] = APR_HepG2_NuclearSize_1hr: Apredica 1-hour HepG2 Assay for Nuclear Size (AID 2282670); conditions: high-content imaging, actives raise or lower the signal
Method in brief: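 HepG2 cells dosed 1 hr with 0.39–200 uM compound (0.5% DMSO), formaldehyde-fixed, Hoechst 33342-stained and imaged at 20x; nuclear diameter from nuclear stain, fitted bidirectionally against DMSO.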

Measured: AC50

C[C@H]1[C@H](c2ccc(Cl)cc2)SC(=O)N1C(=O)NC1CCCCC1
active: [17] 33.5 µM
not listed: [18] | [19] | [20]
inactive: all other assays above

O=C(NC(=O)c1c(F)cccc1F)Nc1ccc(OC(F)(F)C(F)OC(F)(F)F)c(Cl)c1 (stereo not given)
not listed: [1] | [3] | [15] | [20]
inactive: all other assays above

CC1(c2ccc(Oc3ccccc3)cc2)OC(=O)N(Nc2ccccc2)C1=O (stereo not given)
active: [10] 120 µM | [11] 88.5 µM | [12] 98.3 µM | [13] 6.77 µM | [17] 32.6 µM
not listed: [18] | [19] | [20]
inactive: all other assays above

O=[N+]([O-])/N=C1\NCCN1Cc1ccc(Cl)nc1
not listed: [1] | [3] | [15] | [19] | [20]
inactive: all other assays above

O=S1OCC2C(CO1)C1(Cl)C(Cl)=C(Cl)C2(Cl)C1(Cl)Cl (stereo not given)
active: [6] 118 µM | [8] 94.4 µM | [16] 95.3 µM | [17] 100 µM
not listed: [18] | [19] | [20]
inactive: all other assays above

N#Cc1c(Cl)c(Cl)c(Cl)c(C#N)c1Cl
active: [4] 8.28 µM | [5] 3.46 µM | [6] 61.5 µM | [8] 1.94 µM | [17] 0.452 µM
not listed: [1] | [19]
inactive: all other assays above

Cc1cc(C)nc(NC(=O)NS(=O)(=O)c2ccccc2C(=O)OC2COC2)n1
not listed: [1] | [19] | [20]
inactive: all other assays above

C#CCN1C(=O)COc2cc(F)c(N3C(=O)C4=C(CCCC4)C3=O)cc21
not listed: [3] | [15] | [18] | [19] | [20]
inactive: all other assays above

OCCOc1ccccc1
not listed: [18] | [19]
inactive: all other assays above

Clc1ccccc1-c1nnc(-c2ccccc2Cl)nn1
active: [7] 67.6 µM | [13] 59.5 µM | [17] 39.7 µM
not listed: [1] | [3] | [15] | [19] | [20]
inactive: all other assays above

O=C(O)COc1ccc(Cl)cc1Cl
not listed: [18] | [19] | [20]
inactive: all other assays above

O=C(O)CCCOc1ccc(Cl)cc1Cl
not listed: [18] | [20]
inactive: all other assays above

Cc1[nH]c(=O)n(C(C)(C)C)c(=O)c1Cl
not listed: [1] | [3] | [15] | [19] | [20]
inactive: all other assays above
